Experimental data taken from PMC12136788.
Substitutions are numbered along the chain they refer to. Whole data set: some 24,000 sequences, median “enrichment r” near 0.99, cut for the highest 2% near 3.7. The sample as a whole holds a higher share of the highest values than the screen did.

T1: UNK ZnF1-3 (human, UniProt Q9C0B0 31-174)
T1 sequence: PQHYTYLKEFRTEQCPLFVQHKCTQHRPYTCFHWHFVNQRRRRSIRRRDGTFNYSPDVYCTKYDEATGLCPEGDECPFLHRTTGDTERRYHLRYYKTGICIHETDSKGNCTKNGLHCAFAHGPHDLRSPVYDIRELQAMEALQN

B1: chr2:219525992:219525993:+_ENSG00000074582_ENST00000359273|hu_mus|FALSE|FALSE (ssRNA)
RNA: GGGAGUUCUACAGUCCGACGAUCGAUCCAUUUUCCCUGAUACCAAAUGAAGUGGUUUCCAGGGCUGGGGAUAAAUUCAAACUUGGUGGAGAUCCGGCCACUUUCAUGCUGAAGGUAUGAGGUUUCAACACUGAGGUGCUGAGUCAACAGAGGAUUGAGCAUCA
B2: 156047189_156047309_678_CDS_ENSG00000254726_ENST00000532414|human|control|control (ssRNA)
RNA: GGGAGUUCUACAGUCCGACGAUCGAUGGUUGCCCCUUUGGGGCCCACCACCAGCCCCACCACGCGGUAGGGCACCCGCACACGGAUGGUCACCUGGCCGGGCAGAGCAGGAGCCACACCAAAGGCGGCGCCUGACUUGUUGCGCAACAGAGGAUUGAGCAUCA
B3: 107436344_107436464_280_CDS_ENSMUSG00000020721_ENSMUST00000106746|mouse|control|control (ssRNA)
RNA: GGGAGUUCUACAGUCCGACGAUCGGCAAUUCUGUAAAGAAGACUCUCAAUUUUGAUGCGCUCAACCUCCACCGGGCACGGCCCUGUGAAGUCUGCCAUGGAGUACUGGCCAAGAGAGAGCAGGGCGUCGGUGCAGUGCUGGAGCAACAGAGGAUUGAGCAUCA
B4: 139370288_139370408_1793_CDS_ENSG00000148396_ENST00000313050|human|control|control (ssRNA)
RNA: GGGAGUUCUACAGUCCGACGAUCGGUUGAGGGCUGGGACACGCUGCCACGGUAAUUCUGGCUCACAGUGGUCUCGUCUGUUUCACCUCCUACGGGAGAAGAAUCGAUUUGCUUAAAAAAACUACCUGAAGCUUCAUCCUCGGGCAACAGAGGAUUGAGCAUCA
B5: 15271559_15271679_6895_CDS_ENSG00000074181_ENST00000263388|human|control|control (ssRNA)
RNA: GGGAGUUCUACAGUCCGACGAUCGGGAAGUGGCUGGGCAGGCAGUGCCCCAGUGGUGGUGGCCAUGGCCCCAGUGGCAGUGGCUGGGCUAGGCGUGGAUUCGGACCAGUCUGAGAGGGAGGGAGGUGAGGGGCUGGCCCAGUGCAACAGAGGAUUGAGCAUCA
B6: 129698844_129698964_1004_3pUTR_ENSMUSG00000026349_ENSMUST00000027587|mouse|control|control (ssRNA)
RNA: GGGAGUUCUACAGUCCGACGAUCCUGCUAGCACUGAUAAAUUAUCAGAUGCACGGCUAUCUUGAACAGAAGUACUUCCUGAAUUUAGAGGUAUUGGAGCAGGGAACGUUGAUGUUGAUGGUUUCUGAAAGCUUGGGUUGGCAGCAACAGAGGAUUGAGCAUCA
B7: chr1:184247048:184247049:-_ENSMUSG00000047539_ENSMUST00000051431|mus_mus|FALSE|FALSE (ssRNA)
RNA: GGGAGUUCUACAGUCCGACGAUCCUGGAGCUAGAGCCAUAUUCCAAUCUACUUCCUAUUCCGAAGUCGUUUGGAUUUCCUAAGAGAGUCUAUGGCUUCCGUUGCCUUCCGUCGUUUCCGAGGGGACUCCUCACUCUGCCCAGACAACAGAGGAUUGAGCAUCA
B8: chr11:20101544:20101545:+_ENSMUSG00000020149_ENSMUST00000020358|mus_hu|FALSE|FALSE (ssRNA)
RNA: GGGAGUUCUACAGUCCGACGAUCUGCCGCAGCCGCCGCCCUGACUCUCCGCGCCACGGGUAAUCGAAAGAAAGGAAUGAGAUAGGCUGUUCCGGGAGAGCAAACGUCUUCCCCUACUCCGUCCCCUAGAACACAAUCAGCAGCCAACAGAGGAUUGAGCAUCA
B9: chr17:56552419:56552420:-_ENSMUSG00000013236_ENSMUST00000086828|mus_mus|mus_mus_mus_hu_False|68_68 (ssRNA)
RNA: GGGAGUUCUACAGUCCGACGAUCAAAAAAUACACUAUUUAAAAAAAAUGAAAUGUCACGGGAUACAAAAAAAUAUAGAGUUUUAAAAGAAAGCUGGAUUCUGGUCCCAGCCCAGUGUCCCCAGGCUGCAGAGCGGGGAGGAGCCAACAGAGGAUUGAGCAUCA
B10: chr17:56552419:56552420:-_ENSMUSG00000013236_ENSMUST00000086828|mus_mus|mus_mus_mus_hu_False|18_68 (ssRNA)
RNA: B9 RNA with U117G, C119A, C120G, C121G, A122C, G123A, C125G, U126G
B11: chr15:76910149:76910150:-_ENSMUSG00000033565_ENSMUST00000166610|mus_mus|FALSE|FALSE (ssRNA)
RNA: GGGAGUUCUACAGUCCGACGAUCAAUGCUGACGGAGGGAAGUCAUGUCUCUUAGGGGAAAGGAUCAGCUCAUCACUCGCUAUAUAACGCAGCCAAACGGGCUGCCCAACAAGCACGCACACAAGAAAUACUGUUAACAGAAAACAACAGAGGAUUGAGCAUCA
B12: chr17:56552419:56552420:-_ENSMUSG00000013236_ENSMUST00000086828|mus_mus|mus_mus_mus_hu_False|58_68 (ssRNA)
RNA: B9 RNA with G77C, G79C, U81A
B13: chr6:38652254:38652255:-_ENSG00000124767_ENST00000373365|hu_hu|hu_hu_hu_mus_False|58_98 (ssRNA)
RNA: GGGAGUUCUACAGUCCGACGAUCCGAGAACUUCAUAAUGGGAAAAUCAAGCUUCUGCAGGAGGGUCAGUCCAAGAACUCUAGUAUAAAAAUCCAGGGACUUCUUAGGAUCCUUAAUUCUUAGCAUCGUUUGCUGCAGUAGAAACAACAGAGGAUUGAGCAUCA
B14: chr15:37385894:37385895:-_ENSG00000134138_ENST00000382766|hu_mus|motif|central (ssRNA)
RNA: GGGAGUUCUACAGUCCGACGAUCGCUUCCAUCUCUCUCAUCAAUCACGAGGUCAAUGGGCAUUUUUCCCUUCAAACAGCGGAUGUACCGGUGGCAGAAGUUAUCACAUAGUUCGUGGACCUUUUCUAACUCCAGAAGAUGAAACAACAGAGGAUUGAGCAUCA
B15: chr8:29959424:29959425:+_ENSG00000104660_ENST00000321250|hu_hu|FALSE|FALSE (ssRNA)
RNA: GGGAGUUCUACAGUCCGACGAUCGAAGGGCACAUCCAAGCAUCAAAAACAUCAGUCCGAUUGCUCCUCCAAAGGACAAACUAAUCAAAGCUUUGAUGCCUGCCAUGGCGGUGACGUCGCUCCUGGCUCCACGACCCGAGGCGGCAACAGAGGAUUGAGCAUCA
B16: chr13:13598695:13598696:+_ENSMUSG00000005397_ENSMUST00000005532|mus_hu|FALSE|FALSE (ssRNA)
RNA: GGGAGUUCUACAGUCCGACGAUCCACCAAGUCAGUCUCAAAGAGCACCCGGCGCUGCGUGCCGUCCAGCUUCGCCACUUCUAUUCGAUCCAGGUUAGAGUCUGUCCAGAAGAUGUUGCGGCCAAGGUGAUCAACAGCGAUACCCAACAGAGGAUUGAGCAUCA
B17: chrX:73036348:73036349:-_ENSMUSG00000016382_ENSMUST00000114059|mus_mus|FALSE|FALSE (ssRNA)
RNA: GGGAGUUCUACAGUCCGACGAUCUGCGUACUUGGCGUUAUUGUGCUUGUCAUCUUCUGUUAGAUUCCCACUCUUCACAAGGUCAUAGUUAAUGCAGCCUGGUUGGAUGGCGUCAAUUAAAUCCACAACCGCCAAACUGGAGCUCAACAGAGGAUUGAGCAUCA
B18: 70939002_70942968_1374_3pUTR_ENSMUSG00000034761_ENSMUST00000110570|mouse|control|control (ssRNA)
RNA: GGGAGUUCUACAGUCCGACGAUCGCUCCGCUCUGGAAUUCCUGUUUGUUGAUCUAAUGGUAUGACGAAUGAUUGCGUGGGGCUCCAAGUCGUCCUCAUCGCCCUCACUGUAGGGAGCAUGGUUGUCCGGAUUGCUCACCUUGUCAACAGAGGAUUGAGCAUCA
B19: chr8:133807003:133807004:+_ENSG00000129292_ENST00000220847|hu_mus|FALSE|FALSE (ssRNA)
RNA: GGGAGUUCUACAGUCCGACGAUCUUUGUUAAUUGCUUCAAUCUUGGCAGGGUAAUAGCGACAGUCUGUCCAACGAGCCAGUACUUCUUCUCCAGCUUUAAAAUCAAAGAGCUCUUCCUCAUCCUUUAGCCCUUCUUUCCUUAGCAACAGAGGAUUGAGCAUCA
B20: chr2:49628383:49628384:+_ENSMUSG00000026764_ENSMUST00000028102|mus_hu|FALSE|FALSE (ssRNA)
RNA: GGGAGUUCUACAGUCCGACGAUCAUAAGCUUUGCAAAACCUGCCCCACAAGGACCCUUUUAUCAGACCGCAAAUAAUGGUAGAGCAGGUAUAUUGGGCUGGCACUGAUAACAAAAUUAAAGAAUGAAAAAAAUUUAAACAAAUCAACAGAGGAUUGAGCAUCA
B21: 49527313_49535755_592_CDS_ENSMUSG00000026764_ENSMUST00000028102|mouse|control|control (ssRNA)
RNA: GGGAGUUCUACAGUCCGACGAUCCAUGGUAUGAGUUUUUCCUGAUGAAGUCUGCCCAUAUGCAAAAAUUGUUCCAUUAUAACCCUCAAGGACAUCUUUGACAAUCUGCUUUGCACAGGCAUUGUAGACCUGCUCCUGGGUUGUCAACAGAGGAUUGAGCAUCA
B22: chr2:5814250:5814251:-_ENSMUSG00000025816_ENSMUST00000102981|mus_hu|mus_mus_mus_hu_True|68_108 (ssRNA)
RNA: GGGAGUUCUACAGUCCGACGAUCUUCCUUUCAGGCUUCUGAAUUUCUGGUAGAACUGCACAGAAUGGUUUAAUAACUUCUAAAAAUUUGAUGCCCAUGGCUGCUGCUGGGGAGGCCCAGGGGGAAACCGCGGCCUCGGCGCUGCAACAGAGGAUUGAGCAUCA
B23: chr2:49628351:49628352:+_ENSMUSG00000026764_ENSMUST00000028102|mus_hu|FALSE|FALSE (ssRNA)
RNA: GGGAGUUCUACAGUCCGACGAUCACCGCAAAUAAUGGUAGAGCAGGUAUAUUGGGCUGGCACUGAUAACAAAAUUAAAGAAUGAAAAAAAUUUAAACAAAUGCAAAAUUGCCAUCUUCACAAAAUAAAUACUUCAAUAGAAUUCAACAGAGGAUUGAGCAUCA
B24: chr9:37357388:37357389:+_ENSG00000147905_ENST00000336755|hu_hu|FALSE|FALSE (ssRNA)
RNA: GGGAGUUCUACAGUCCGACGAUCUUGGACACAGAGAAUUGAGAUCUCCAUGGAUAUUCAGUAACUCUAGGAAUGGCUGAAAUUAAAAAAACAAAACCAAAAACUCACUUUAUUUAAUCAUAGAUAAUAAACACAGUGCCAGAACAACAGAGGAUUGAGCAUCA
B25: chrX:35959125:35959126:+_ENSMUSG00000000355_ENSMUST00000000365|mus_mus|FALSE|FALSE (ssRNA)
RNA: GGGAGUUCUACAGUCCGACGAUCAUUUGCUCCACUGAGUACAAAUUUGAUGGCUCCUUUAUCAACCUGCUGAUGUGGCAAGAUAAAAGGAUAUUUAUGAAGUAAUCUUAAAGUUGGAUAAAAAGGCCCUUCUCUUUGUCUAAACAACAGAGGAUUGAGCAUCA

target: T1, UNK ZnF1-3; experiment: nsRBNS (natural sequence RNA bind-n-seq); RBNS binding buffer (assumed for nsRBNS): 25 mM Tris pH 7.5, 150 mM KCl, 3 mM MgCl2, 0.01% Triton X-100, 500 ug/ml BSA, 20 U/ml SUPERase-In, 4 C; UNK is unkempt and MSI1 is Musashi-1; names of the RNAs are library labels; protein concentration not given here; high values mean tight binding

Row | Binder | binding signal [enrichment R]
1 | B1 | 0.804
2 | B2 | 0.73
3 | B3 | 0.894
4 | B4 | 0.768
5 | B5 | 2.43
6 | B6 | 1.96
7 | B7 | 0.688
8 | B8 | 1.67
9 | B9 | 7.63
10 | B10 | 7.03
11 | B11 | 1.79
12 | B12 | 11.3
13 | B13 | 1.47
14 | B14 | 0.878
15 | B15 | 1.29
16 | B16 | 1.36
17 | B17 | 0.875
18 | B18 | 0.565
19 | B19 | 0.906
20 | B20 | 10
21 | B21 | 0.621
22 | B22 | 1.48
23 | B23 | 4.72
24 | B24 | 1.15
25 | B25 | 0.981
